Experiment [1] is described as follows: Primary qHTS for inhibitors of nuclear receptor binding SET domain protein 2 (NSD2) in an isogenic RCH-ACV NSD2 p.E1099K mutant (9B) (AID 1645876). Also: nearly all actives have a fitted effect of over 70% in size. Also: potency is read from the fitted curve at half-maximal effect. As to activity change, negative = viability loss: % is scaled to controls: 0 for no effect and ±100 for the full control effect. The settings on record: RCH-ACV NSD2 E1099K (9B) viability, CellTiter-Glo, 72 h; series mostly up to 44.9 µM.
The nature of experiment [2]: Primary qHTS for inhibitors of nuclear receptor binding SET domain protein 2 (NSD2) in an RCH-ACV wild type WT cells (2C) (AID 1645877). Also: nearly all actives have a fitted effect of over 70% in size. Also: potency is read from the fitted curve at half-maximal effect. The following applies: RCH-ACV (leukaemia line) NSD2 WT (2C) viability, CellTiter-Glo, 72 h; series mostly up to 44.9 µM. In general terms: qHTS replaces the single test concentration by a dilution series.
For experiment [3], the target named is Rap guanine nucleotide exchange factor 3 (Homo sapiens) (UniProt O95398). Put plainly: Confirmatory qHTS for antagonist of cAMP-regulated guanine nucleotide exchange factor 3 (EPAC1) (AID 1645880).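 Also: plate controls were DMSO only for no effect and full effect of the ATA control for full effect; nearly all actives have a fitted effect of over 55% in size.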 The following applies: EPAC1 Rap1B-BODIPY-GDP exchange, fluorescence; series mostly up to 115 µM. A digest of the protocol: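 Released BODIPY-GDP fluoresces less than Rap1-bound BODIPY-GDP; the signal is followed at 480/540 nm at 5-min intervals over 30 min, after 5 min at room temperature. Reactions contain 100 nM EPAC1, 250 nM RAP1B-BODIPY-GDP and 50 uM GDP; results are normalized to ATA and DMSO.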
Sequence of Rap guanine nucleotide exchange factor 3 (Homo sapiens) (O95398 whole entry, looked up): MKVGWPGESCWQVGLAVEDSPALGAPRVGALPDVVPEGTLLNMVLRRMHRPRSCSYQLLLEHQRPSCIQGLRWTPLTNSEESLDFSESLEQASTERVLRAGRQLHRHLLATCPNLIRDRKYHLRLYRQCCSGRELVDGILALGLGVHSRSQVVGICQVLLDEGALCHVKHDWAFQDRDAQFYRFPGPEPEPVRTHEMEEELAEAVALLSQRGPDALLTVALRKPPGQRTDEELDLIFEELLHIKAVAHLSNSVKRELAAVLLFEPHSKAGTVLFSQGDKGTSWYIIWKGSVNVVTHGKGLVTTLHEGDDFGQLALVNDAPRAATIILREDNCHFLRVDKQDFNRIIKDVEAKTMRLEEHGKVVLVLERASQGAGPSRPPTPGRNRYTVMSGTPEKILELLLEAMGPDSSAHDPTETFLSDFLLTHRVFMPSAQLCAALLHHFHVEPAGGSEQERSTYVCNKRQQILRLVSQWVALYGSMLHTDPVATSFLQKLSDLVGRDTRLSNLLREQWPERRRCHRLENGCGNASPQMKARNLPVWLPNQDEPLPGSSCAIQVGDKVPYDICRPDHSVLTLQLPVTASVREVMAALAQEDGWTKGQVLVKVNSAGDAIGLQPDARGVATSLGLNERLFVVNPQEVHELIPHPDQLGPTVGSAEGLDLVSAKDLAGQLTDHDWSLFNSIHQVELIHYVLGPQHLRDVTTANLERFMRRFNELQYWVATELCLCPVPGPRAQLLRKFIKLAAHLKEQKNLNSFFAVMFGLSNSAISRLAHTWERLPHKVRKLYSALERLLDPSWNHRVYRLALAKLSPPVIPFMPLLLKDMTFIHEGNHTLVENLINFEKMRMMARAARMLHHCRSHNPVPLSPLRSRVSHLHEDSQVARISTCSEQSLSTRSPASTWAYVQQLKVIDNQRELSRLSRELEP

Experiment [4] shares this target. Put plainly: Confirmatory qHTS for agonist of cAMP-regulated guanine nucleotide exchange factor 3 (EPAC1) (AID 1645881).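 Also: EPAC1 catalysed release of BODIPY-GDP from Rap1B seen as fluorescence loss; 100% = effect of cAMP agonist control; nearly all actives have a fitted effect of over 75% in size.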 The settings on record: EPAC1 Rap1B BODIPY-GDP exchange fluorescence; series mostly up to 154 µM.
For experiment [5], the target named is Rap guanine nucleotide exchange factor 4 (Homo sapiens) (UniProt Q8WZA2). Nature of the experiment: Confirmatory qHTS for antagonist of cAMP-regulated guanine nucleotide exchange factor 4 (EPAC2) (AID 1645885). Also: nearly all actives have a fitted effect of over 25% in size. Also: potency is read from the fitted curve at half-maximal effect. As to activity change, negative = inhibition: % is scaled to controls: 0 for no effect and ±100 for the full control effect. The settings on record: EPAC2 Rap1B-BODIPY-GDP exchange fluorescence, biochemical; series mostly up to 114 µM.
Sequence of Rap guanine nucleotide exchange factor 4 (Homo sapiens) (Q8WZA2 whole entry, looked up): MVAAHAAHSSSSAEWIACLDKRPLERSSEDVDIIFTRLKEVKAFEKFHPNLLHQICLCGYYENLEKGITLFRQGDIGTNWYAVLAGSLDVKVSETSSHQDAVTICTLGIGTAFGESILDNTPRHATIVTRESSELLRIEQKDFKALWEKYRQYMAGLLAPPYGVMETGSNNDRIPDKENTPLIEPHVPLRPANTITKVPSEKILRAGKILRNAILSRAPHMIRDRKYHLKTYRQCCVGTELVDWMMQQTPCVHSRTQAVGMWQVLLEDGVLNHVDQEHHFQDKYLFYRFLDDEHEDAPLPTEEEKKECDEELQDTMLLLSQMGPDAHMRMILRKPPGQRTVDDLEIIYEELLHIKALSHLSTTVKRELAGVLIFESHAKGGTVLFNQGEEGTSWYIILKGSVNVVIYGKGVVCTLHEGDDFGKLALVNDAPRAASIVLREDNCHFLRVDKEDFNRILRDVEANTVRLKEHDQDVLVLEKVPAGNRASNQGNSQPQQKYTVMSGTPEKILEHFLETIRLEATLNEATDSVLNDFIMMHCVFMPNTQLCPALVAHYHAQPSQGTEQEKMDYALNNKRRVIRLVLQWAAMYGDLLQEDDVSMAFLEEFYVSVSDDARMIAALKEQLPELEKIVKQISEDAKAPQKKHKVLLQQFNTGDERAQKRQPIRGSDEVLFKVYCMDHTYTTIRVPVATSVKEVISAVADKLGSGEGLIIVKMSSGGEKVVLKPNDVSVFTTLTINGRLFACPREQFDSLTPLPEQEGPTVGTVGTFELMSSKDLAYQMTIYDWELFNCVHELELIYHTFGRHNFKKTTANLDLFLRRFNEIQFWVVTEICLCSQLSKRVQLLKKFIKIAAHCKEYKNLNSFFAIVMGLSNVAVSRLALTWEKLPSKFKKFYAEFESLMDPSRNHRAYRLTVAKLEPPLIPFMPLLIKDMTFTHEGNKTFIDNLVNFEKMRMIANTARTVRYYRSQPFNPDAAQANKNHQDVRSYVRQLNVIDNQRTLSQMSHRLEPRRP
Experiment [6] addresses Rap guanine nucleotide exchange factor 3 (Homo sapiens) (UniProt O95398). Nature of the experiment: Counterscreen qHTS for antagonist of cAMP-regulated guanine nucleotide exchange factor 3 (EPAC1) (AID 1645888). Also: % of control where 0% means no effect. The settings on record: Rap1B-BODIPY-GDP nucleotide exchange, fluorescence; series mostly up to 30.8 µM. A digest of the protocol:
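Rap1B-BODIPY-GDP 250 nM + GDP 50 uM; cpds 7-pt, final 9.74 nM–152 uM (activator mode) or from 7.32 nM upwards (inhibitor mode); RT; FI 480/540 nm at 5 and 30 min, then ± cAMP, reread.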
(Counterscreens check selectivity or assay interference.)

In experiment [7] the target is Rap guanine nucleotide exchange factor 4 (Homo sapiens) (UniProt Q8WZA2). Nature of the experiment: Confirmatory qHTS for agonist of cAMP-regulated guanine nucleotide exchange factor 4 (EPAC2) (AID 1645884).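 Also: nucleotide exchange releases bodipy-GDP from Rap1 and this lowers its fluorescence; % is scaled to controls: 0 for no effect and ±100 for the full control effect; nearly all actives have a fitted effect of over 65% in size.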 The settings on record: EPAC2 GEF activity, Rap1B-BODIPY-GDP fluorescence; series mostly up to 154 µM.
In experiment [8] the target is Catechol O-methyltransferase (Homo sapiens) (UniProt P21964). Put plainly: Confirmatory Screen for Target Class Profiling of Small Molecule Inhibitors of Methyltransferases (AID 1745852; calls by dose curve; as to activity change, negative = inhibition: % is scaled to controls: 0 for no effect and ±100 for the full control effect). The following applies: MTase-Glo luminescence, SAH detection, recombinant enzyme; measured here: COMT max response; stronger effect = lower value.
Sequence of Catechol O-methyltransferase (Homo sapiens) (P21964 whole entry, looked up): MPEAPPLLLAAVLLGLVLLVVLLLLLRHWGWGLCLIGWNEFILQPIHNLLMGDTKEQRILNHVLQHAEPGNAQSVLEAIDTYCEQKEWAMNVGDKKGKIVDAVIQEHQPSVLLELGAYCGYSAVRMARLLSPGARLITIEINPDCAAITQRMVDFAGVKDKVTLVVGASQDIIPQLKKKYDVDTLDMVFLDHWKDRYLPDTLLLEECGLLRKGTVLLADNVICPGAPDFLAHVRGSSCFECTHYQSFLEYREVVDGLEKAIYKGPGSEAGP
The target of experiment [9] is Guanidinoacetate N-methyltransferase (Homo sapiens) (UniProt Q14353). The experiment is described as above. The settings on record: MTase-Glo luminescence, SAH detection, recombinant enzyme; activity change, negative = inhibition: at 57.3 µM (top of the series).
For experiment [10], the target named is Nicotinamide N-methyltransferase (Homo sapiens) (UniProt P40261). The description is as above. The following applies: MTase-Glo luminescence, SAH detection, recombinant enzyme; measured here: NNMT max response; stronger effect = lower value.
Sequence of Nicotinamide N-methyltransferase (Homo sapiens) (P40261 whole entry, looked up): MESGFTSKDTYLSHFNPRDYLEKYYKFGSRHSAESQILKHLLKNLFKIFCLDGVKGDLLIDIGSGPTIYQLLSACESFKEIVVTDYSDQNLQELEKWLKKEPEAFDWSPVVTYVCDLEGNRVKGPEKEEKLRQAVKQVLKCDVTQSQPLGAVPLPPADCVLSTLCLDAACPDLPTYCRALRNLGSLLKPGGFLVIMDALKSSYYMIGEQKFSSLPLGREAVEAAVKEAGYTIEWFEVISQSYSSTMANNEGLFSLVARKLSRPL
Experiment [11] concerns the target Phenylethanolamine N-methyltransferase (Homo sapiens) (UniProt P11086). Described as above. The following applies: MTase-Glo luminescence, SAH detection, recombinant enzyme; measured here: PNMT max response; stronger effect = lower value.
Experiment [12] can be described thus: NCATS anti-infectives library activity on HEK293 viability as a counter-qHTS vs the C. elegans viability qHTS (AID 1745854). Also: % is scaled to controls: 0 for no effect and ±100 for the full control effect. The following applies: HEK293 viability counter-screen; series mostly up to 41.8 µM. In a few lines:
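CellTiter-Glo luminescence, read on a CCD imager, scored viability of HEK293 cells after 24 hr compound exposure at 37C. Library tested in several concentrations, 1:5 steps, up to 41.7 uM; digitonin served as control.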

A short description of experiment [13]: HepG2 viability counterscreen (readout 2: ATP content) against the NCATS DSHEA and TCM libraries (AID 1794840). Also: 0% is about no effect. The following applies: ATP content luminescence; series mostly up to 27.3 µM. A digest of the protocol:
(§1)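 HepG2 cells, 1,000/well, attached ~4 h, then exposed ~24 h at 37C to substances. Protease activity read by fluorescence of 25 uM GF-AFC (Ex/Em 380/510 nm) after 30 min; ATP then by CellTiter-Glo luminescence.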

Experiment [14] in a line: HepG2 viability counterscreen (readout 1: protease activity) against the NCATS DSHEA and TCM libraries (AID 1794841).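 Also: cells exposed to compounds for about 24 h before the protease read; 0% is about no effect.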 The following applies: qHTS concentration series; series mostly up to 27.3 µM. In a few lines:
as §1

The structures appear in SMILES notation. “And” between values parts separate entries of the source, which are not always exact repeats. Equal entries are not always repeated. Results filed as inconclusive are left out. The source made the active and inactive calls. Unless noted, calls follow the shape of the dose curve; as a rule, active = well fitted curve in the direction sought with a large enough effect; inconclusive = small, poorly fitted or top-dose-only effect, or another doubt; inactive = no such curve, though single readings can be large; an effect the other way counts as inactive or inconclusive.

Sequence of Phenylethanolamine N-methyltransferase (Homo sapiens) (P11086 whole entry, looked up): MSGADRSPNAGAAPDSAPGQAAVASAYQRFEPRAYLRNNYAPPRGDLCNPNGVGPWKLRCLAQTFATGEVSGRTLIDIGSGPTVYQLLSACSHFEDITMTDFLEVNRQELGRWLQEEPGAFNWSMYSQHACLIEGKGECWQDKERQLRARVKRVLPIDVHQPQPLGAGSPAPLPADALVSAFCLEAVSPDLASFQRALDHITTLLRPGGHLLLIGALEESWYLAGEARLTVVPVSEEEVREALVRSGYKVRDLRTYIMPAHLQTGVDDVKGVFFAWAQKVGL

For `CCCCCCCCCCCCCCCC(=O)OC(C)C`, the Potency entry in [1] and in experiment [2] was “inactive” in each case.

For the molecule `Cn1cc(C2=C(c3ccc(Cl)cc3Cl)C(=O)NC2=O)c2ccccc21`, the Potency in experiment [1] and in experiment [2] was 6.51 µM (active) throughout. For the same molecule, the Potency entry in experiment [3] and in experiment [4] was “inactive” each time. The activity change, negative = inhibition in experiment [5] is 2.07% [at 12.7 µM] (inactive). Also, in experiment [6], the outcome is “inactive”.

For the molecule `Nc1cc(-c2ccncc2)c[nH]c1=O`, the Potency result in experiment [1], in experiment [2], in [3], in experiment [4], in [7] and in [5] was “inactive” throughout.

Consider `Nc1ccc([N+](=O)[O-])cc1O`, for which the values for the Potency in experiment [1] and in experiment [2] were 6.86 µM (active) and 7.7 µM (active), respectively.

Consider `COC(=O)C1=C(C)NC(C)=C(C(=O)OC)C1c1cccc(NC(=O)NCCCN2CCC(c3cccc(OC)c3)CC2)c1`, for which the Potency in [1] and in experiment [2] was 4.59 µM (active) throughout. In addition, the activity in experiment [8] was -1.21% and -6.68%; in [10], -24.5% and -25.9%; in experiment [11], 0.516% and -5.06%. Also, the activity change, negative = inhibition in experiment [9] was 0% and 10.5%.

On to `Cc1c(Nc2ncccc2C(=O)O)cccc1C(F)(F)F`, for which the Potency entry in experiment [2] was “inactive”.

For `CCN(CC)CCCCNc1ncc2cc(-c3c(Cl)cccc3Cl)c(NC(=O)NC(C)(C)C)nc2n1`, the Potency is 1.45 µM (active) in [1] and 3.65 µM (active) in experiment [2]. Moreover, the activity in experiment [8] was -7.59% and -2.1%; in experiment [10] it was -17.4% and -14.9%; in experiment [11], -6.92% and -0.98%. Besides, the activity change, negative = inhibition in experiment [9] was 0.993% and 9.36%.

Consider `COC(=O)c1c(C)[nH]c(C)c1C(=O)c1ccccc1Cc1ccccc1`, for which the Potency entry in [3] and in [4] was “inactive” in each case.

With `COc1cc(/C=C/C(=O)CC(=O)/C=C/c2ccc(O)c(OC)c2)ccc1O`, the Potency in [1] is 11.8 µM (active); in [2], 8.33 µM (active). Moreover, the figures for the activity in experiment [8], in experiment [10] and in experiment [11] were -53.7%, -4.44% and 9.5%, respectively. For the same molecule, in experiment [9], the activity change, negative = inhibition is -2.93%. Besides, the outcome in experiment [12] was “inactive”.

With `O=C(O)Cc1cccc(-c2cc(CCCCCCc3ccc(O[C@H]4O[C@H](CO)[C@@H](O)[C@H](O)[C@@H]4O)c(-c4cccc(CC(=O)O)c4)c3)ccc2O[C@H]2O[C@H](CO)[C@@H](O)[C@H](O)[C@@H]2O)c1`, the activity change, negative = viability loss in experiment [1] is 9.79% [at 0.588 µM] (inactive). For the same molecule, the outcome in experiment [2] was “inactive [at 0.588 µM]”.

On to `Cc1onc(-c2c(F)cccc2Cl)c1C(=O)N[C@@H]1C(=O)N2[C@@H]1SC(C)(C)[C@@H]2C(=O)O`, for which the Potency entry in experiment [1] and in experiment [2] was “inactive” in each case.

For `CCOC(=O)N1CCN(/[N+]([O-])=N/Oc2ccc([N+](=O)[O-])cc2[N+](=O)[O-])CC1`, the Potency is 7.42 µM (active) in [1] and 5.9 µM (active) in experiment [2]. Besides, the activity in [8] was -99.7%; in experiment [10] it was -19%; in experiment [11], -3.94%. Besides, in [9], the activity change, negative = inhibition was -4.08%.

`CCCCC1C(=O)N(c2ccccc2)N(c2ccc(O)cc2)C1=O` (stereo not drawn): the Potency in experiment [1] and in [2] was 0.531 µM (active) throughout.

Turning to `c1ccc(CCNc2nc(-c3ccccc3)cs2)cc1`, the Potency result in [3], in [4], in [7] and in experiment [5] was “inactive” in each case.

On to `Oc1cc(O)cc(/C=C/c2ccc(O)c(O)c2)c1`, for which the Potency is 6.51 µM (active) in experiment [1] and 7.31 µM (active) in experiment [2]. Also, the activity in experiment [8] was 119%; in [10], -18.4%; in [11], -8.17%. Also, the activity change, negative = inhibition in experiment [9] was -14.6%.

For `COc1ccc(-c2cc(=S)ss2)cc1`, the Potency entry in experiment [1] and in [2] was “inactive” each time.

Take `O=C(O)c1ccccc1Nc1cccc(C(F)(F)F)c1`: the Potency result in experiment [2], in experiment [3], in [4] and in experiment [7] was “inactive” each time.

With `COC(=O)[C@H]1[C@H]2C[C@@H]3c4[nH]c5cc(OC)ccc5c4CCN3C[C@H]2C[C@@H](OC(=O)/C=C/c2cc(OC)c(OC)c(OC)c2)[C@@H]1OC`, the Potency result in experiment [2], in experiment [3], in experiment [4] and in [5] was “inactive” throughout.

On to `C#C[C@]1(O)CC[C@H]2[C@@H]3CCc4cc(O)ccc4[C@H]3CC[C@@]21C`, for which the Potency in experiment [1] is 11.8 µM (active); in experiment [2], 18.8 µM (active) and 10.5 µM (active).

For `CC(C)(C)c1nnc(NS(=O)(=O)c2ccc(N)cc2)s1`, the Potency entry in experiment [1] and in [2] was “inactive” throughout.

Consider `COC(=O)C1=C(C)NC(C)=C(C(=O)OCC(C)=O)C1c1ccccc1[N+](=O)[O-]` (stereo not drawn), for which the Potency in [1] and in experiment [2] was 11.9 µM (active) each time.

With `CCCCCCCCCCCCCCCCCC(=O)O`, the Potency result in experiment [1] and in [2] was “inactive” throughout. Besides, the outcome in experiment [13] and in experiment [14] was “inactive” each time.

For `O=C(O)Cc1ccc(-c2ccccc2)cc1`, in [2], the Potency result was “inactive”.

Regarding `CCNc1nc2c(ncn2[C@H]2C[C@H](O)[C@@H](CO)O2)c(=O)[nH]1`, the Potency result in experiment [1] and in experiment [2] was “inactive” in each case.

As to `CC1(C)[C@@H](O)CC[C@]2(C)[C@H]3C(=O)C=C4[C@@H]5C[C@@](C)(C(=O)O)CC[C@]5(C)CC[C@@]4(C)[C@]3(C)CC[C@@H]12`, the Potency entry in experiment [1], in experiment [2], in experiment [3], in experiment [4] and in experiment [7] was “inactive” throughout. Also, the Potency in experiment [5] was 3.93 µM (active) and 2.48 µM (active).

In the case of `COC(=O)c1nc(Cl)c(Cl)nc1N`, the Potency in [1] was 0.0596 µM (active); in [2] it was 0.0376 µM (active).

`CN[C@H](CC(C)C)C(=O)N[C@H]1C(=O)N[C@@H](CC(N)=O)C(=O)N[C@H]2C(=O)N[C@H]3C(=O)N[C@H](C(=O)N[C@H](C(=O)O)c4cc(O)cc(O)c4-c4cc3ccc4O)[C@H](O)c3ccc(c(Cl)c3)Oc3cc2cc(c3O[C@@H]2O[C@H](CO)[C@@H](O)[C@H](O)[C@H]2O[C@H]2C[C@](C)(N)[C@H](O)[C@H](C)O2)Oc2ccc(cc2Cl)[C@H]1O`: the Potency entry in experiment [1] and in experiment [2] was “inactive” throughout.

These data come from PubChem BioAssay (NCATS).
